Compound activity from PubChem.
EPAC1 ag: activates human EPAC1 exchange factor; 360,000 compounds, 0.073% hits; Potency, µM (series often up to 154 µM), for inactives: at the top dose activation, hits mostly activators; EPAC1 agonist qHTS, biochemical assay; response scale: 100% = response to 6.5 mM cAMP; also: nearly all actives have a fitted effect of over 60% in size
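Nucleotide exchange assay: 100 nM EPAC1 with 250 nM Rap1B loaded with BODIPY-GDP and 50 uM GDP, room temperature. Fluorescence (480/540 nm) read every 5 min for 30 min; signal change normalized to 6.5 mM cAMP as full agonist.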
USP1 inh: blocks the human USP1/UAF1 deubiquitinase complex | O94782 | Potency, µM (doses to about 57.1 µM), for inactives: at the highest dose activity change, negative = inhibition, hits mostly inhibitors | AID 743255 | 390,000 compounds, 0.23% hits | recombinant USP1/UAF1, Ub-Rhodamine cleavage fluorescence; also: % is scaled to controls: 0 for no effect and ±100 for the full control effect; nearly all actives have a fitted effect of over 60% in size
Target sequence (O94782 whole entry, looked up): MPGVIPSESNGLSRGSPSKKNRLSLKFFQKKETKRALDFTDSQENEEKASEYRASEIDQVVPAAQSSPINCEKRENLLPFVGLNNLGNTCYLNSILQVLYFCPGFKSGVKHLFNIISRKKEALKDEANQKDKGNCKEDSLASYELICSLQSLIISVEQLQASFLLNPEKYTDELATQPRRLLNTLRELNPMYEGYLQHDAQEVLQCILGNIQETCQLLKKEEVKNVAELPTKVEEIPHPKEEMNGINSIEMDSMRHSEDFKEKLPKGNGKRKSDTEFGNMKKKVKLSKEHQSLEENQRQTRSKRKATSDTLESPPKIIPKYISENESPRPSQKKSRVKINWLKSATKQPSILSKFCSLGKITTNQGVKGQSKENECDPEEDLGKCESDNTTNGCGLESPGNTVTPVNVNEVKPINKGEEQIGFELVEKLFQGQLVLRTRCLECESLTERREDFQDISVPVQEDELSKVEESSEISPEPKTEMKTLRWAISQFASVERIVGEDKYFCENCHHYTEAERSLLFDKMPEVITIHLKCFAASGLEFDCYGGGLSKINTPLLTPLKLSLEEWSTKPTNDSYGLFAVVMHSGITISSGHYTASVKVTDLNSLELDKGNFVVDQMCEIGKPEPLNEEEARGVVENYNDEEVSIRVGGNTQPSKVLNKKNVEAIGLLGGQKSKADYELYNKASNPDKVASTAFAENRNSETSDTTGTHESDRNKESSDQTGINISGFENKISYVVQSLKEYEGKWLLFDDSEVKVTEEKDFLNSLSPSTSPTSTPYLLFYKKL
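Step one: compound is pinned into 1nM USP1/UAF1 in HEPES pH 7.8 buffer with TCEP. Step two: 15 min room-temperature incubation. Step three: Ub-Rho (150nM final) starts cleavage, tracked by fluorescence over six one-minute reads.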
EPAC1 antag: EPAC1 (human) antagonism; AID 720709; Potency, µM (titrated, usually from 115 µM), for the others: top-dose activity change, negative = inhibition, actives largely listed as inhibitors; 360,000 compounds, 0.14% hits; EPAC1 GEF assay, Rap1b-BODIPY-GDP exchange fluorescence;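 also: plate controls were vehicle for no effect and positive control for full effect; nearly all actives have a fitted effect of over 50% in size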
EPAC2 ag: EPAC2 (human) agonism | EPAC2 activation, biochemical qHTS; response scale: 100% = 6.5 mM cAMP response | 360,000 compounds, 0.079% hits | Q8WZA2 | Potency, µM (titrated, usually from 154 µM), without a hit: at the top dose activation, most hits filed as activators; also: nearly all actives have a fitted effect of over 50% in size
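Readout is BODIPY fluorescence (480 nm excitation, 540 nm emission), which falls as labeled GDP is exchanged off Rap1B. EPAC2 at 100 nM acted on 250 nM RAP1B-BODIPY-GDP with 50 uM GDP present.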
EPAC2 antagonist: antagonists of human EPAC2; Q8WZA2; EPAC2 GEF exchange of Rap1B-BODIPY-GDP, fluorescence; Potency, µM (highest dose often 114 µM), for inactives: top-dose activity, negative = inhibition, actives largely listed as inhibitors; 360,000 compounds, 0.18% hits; AID 720708; also: % is scaled to controls: 0 for no effect and ±100 for the full control effect; nearly all actives have a fitted effect of over 45% in size
VDR inh: blocks the human vitamin D receptor | P11473 | VDR-SRC2-3 peptide fluorescence polarization, 2 h | Potency, µM, for the others: max response, negative = inhibition, most hits filed as inhibitors | 400,000 compounds, 0.93% hits; also: % is scaled to controls: 0 for no effect and ±100 for the full control effect
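Measured by FP: displacement of SRC2-3 coactivator peptide from VDR by library compounds, following a two-hour ambient incubation.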
* marks the source's active call; other numbers are inactive results; ? = inconclusive; . = no result given; ! = a repeat was not active; [ ] = dose if it differs, or a comment. Only some compounds are listed: those with a hit (about 1.2% of all), similar ones and a draw of the others. Calls follow the shape of the dose curve; as a rule, active = well fitted curve in the direction sought with a large enough effect; inconclusive = small, poorly fitted or top-dose-only effect, or another doubt; inactive = no such curve, though single readings can be large; an effect the other way counts as inactive or inconclusive. Potency is read from the fitted curve at half-maximal effect.

SMILES	EPAC1 ag	USP1 inh	EPAC1 antag	EPAC2 ag	EPAC2 antagonist	VDR inh
Cc1cccc(CS(=O)(=O)Cc2ccc(C(=O)NC(C)c3ccccc3)o2)c1 (stereo unspecified)	-4.4%	-13.0%	6.0%	-6.6%	2.8%	-2.9%
Cc1ccc(N=C2C(=O)Nc3ccccc32)cc1C	3.6%	-1.5%	7.6%	4.8%	0.6%	-11.4%
CCN(CC)c1ccc(NC(=O)c2ccccc2F)cc1S(=O)(=O)Nc1ccccc1OC	-2.8%	-7.5%	?	13.1%	2.0%	?
Cc1cc(Nc2ccccc2)n(-c2nc3ccccc3[nH]2)n1	7.6%	-16.5%	-10.3%	6.31µM*	8.5%	2.1%
CCOc1ccc(-c2cc3nc(C4CCN(C(=O)OC(C)(C)C)CC4)c(C(=O)Nc4ccc(C)c(F)c4)cn3n2)cc1	.	?	.	.	.	-17.8%
CCn1c(N)c(C(=O)NCC2CCCO2)sc1=S (stereo unspecified)	-3.3%	-22.1%	6.6%	1.0%	13.7%	35.5µM*
O=C1C=CC2=C3c4cc(O)c(O)cc4C[C@@]3(O)COC2=C1	.	.	.	.	.	11.2µM*
C/C=C(\C=C\[C@@H](C)C/C=C/CC/C=C/C=C\C[C@@H](OC)/C(C)=C\C=C(C)C)CC(=O)O	.	.	.	.	.	-11.0%
Cc1ccc(C)c(Nc2nnc(-c3ccc(C)c(S(=O)(=O)N4CCN(C)CC4)c3)c3ccccc23)c1	.	-25.6%	.	.	.	-17.9%
Cc1nc2[nH]c(=S)[nH]c(=O)c2nc1C	8.2%	-3.1%	-1.0%	6.8%	-0.2%	-18.1%
c1ccc(CNc2nc(-c3ccoc3)nc3ccccc23)cc1	.	.	.	.	.	31.6µM*
NS(=O)(=O)c1ccc(N/N=C/c2ccccc2C(=O)O)c([N+](=O)[O-])c1	4.0%	-16.8%	?	5.8%	-6.1%	-5.4%
Cn1cc(C(C[N+](=O)[O-])c2ccccc2)c2ccccc21 (stereo unspecified)	9.3%	-13.9%	10.9%	2.9%	?	-3.5%
COC(=O)CCCCCN1C(=O)/C(=C\c2ccncc2)SC1=S	10.7%	-10.4%	-9.3%	20.8%	-9.5%	79.4µM*
O=C(O)/C=C/C(=O)Nc1ccc(C2(c3ccc(NC(=O)/C=C/C(=O)O)cc3)c3ccccc3-c3ccccc32)cc1	5.4%	-17.6%	?	-3.0%	8.2%	25.1µM*
CSS(=O)(=O)c1cccc2cccnc12	0.7%	-8.6%	-16.0%	2.5%	0.0%	11.2µM*
CCCCC/C=C\C=C\[C@H](O)CCCCCCCC(=O)O	.	.	.	.	.	1.8%
O=C(NCCN1CCOCC1)C1(C(F)(F)F)C/C(=C/CCO)CCCO1 (stereo unspecified)	.	.	.	.	.	-5.8%
COC(=O)C1=C[C@@H](C(=O)OC)C2C3=C(C(=O)[C@@]2(C)NC(=O)c2ccccc2)[C@H](c2ccccc2)n2c(=O)n(-c4ccccc4)c(=O)n2[C@@H]3C1 (stereo partly specified)	.	.	.	.	.	7.7%
COc1cc(/C=C2/C(=N)N3C(=NC2=O)SN=C3S(C)(=O)=O)ccc1OS(=O)(=O)c1ccc(C)cc1	-3.9%	-21.8%	50.1µM*	1.1%	?	?
CCOC(=O)C1CCN(C(=O)Nc2ccc3nc(-c4ccco4)c(-c4ccco4)nc3c2)CC1	-1.3%	?	?	2.7%	3.3%	?
COc1ccc(C(C[N+](=O)[O-])c2c(C)[nH]n(-c3ccccc3)c2=O)cc1 (stereo unspecified)	19.0%	?	-4.8%	-0.5%	6.9%	?
CCCCCCCCCCCCCCC[C@@H](O)[C@H](CO)NC(=O)CCCCCCC	.	.	.	.	.	2.9%
COc1ccc(N(CC(=O)Nc2ccc(F)c(F)c2)S(=O)(=O)c2c(C)n[nH]c2C)cc1	2.0%	-22.2%	-13.1%	-5.3%	-0.5%	6.6%
NSc1nc(N)c2nc(-c3ccccc3)c(-c3ccccc3)nc2n1	-1.0%	-10.9%	14.3%	21.4%	-7.7%	8.91µM*
SMILES	EPAC1 ag	USP1 inh	EPAC1 antag	EPAC2 ag	EPAC2 antagonist	VDR inh
COc1cc(/C=C/c2sc3ccccc3[n+]2CCCS(=O)(=O)[O-])ccc1O	-0.3%	25.1µM*	?	0.3%	?	-15.7%
CC(=O)Nc1cccc(C(=O)/C=C/c2ccc(F)cc2)c1	-3.0%	-3.4%	79.4µM*	9.1%	-7.2%	?
Cc1ccc([C@@H]2C3COCC=C3C(C#N)=C(N)C2(C#N)C#N)o1 (stereo partly specified)	29.4%	31.6µM*	8.0%	26.4%	4.6%	?
CNC(=O)c1ccc2nc(-c3cccc(C)c3)c(-c3cccc(C)c3)nc2c1	.	.	.	.	.	-9.4%
CSCC[C@H](N)C(=O)N[C@@H](CCC(=O)O)C(=O)N[C@H](C(=O)NCC(=O)N[C@@H](Cc1c[nH]c2ccccc12)C(=O)N[C@@H](Cc1ccc(O)cc1)C(=O)N[C@@H](CCCNC(=N)N)C(=O)N[C@@H](CO)C(=O)N1CCC[C@H]1C(=O)N[C@@H](Cc1ccccc1)C(=O)N[C@@H](CO)C(=O)N[C@@H](CCCNC(=N)N)C(=O)N[C@H](C(=O)N[C@H](C(=O)N[C@@H](Cc1cnc[nH]1)C(=O)N[C@@H](CC(C)C)C(=O)N[C@@H](Cc1ccc(O)cc1)C(=O)N[C@@H](CCCNC(=N)N)C(=O)N[C@@H](CC(N)=O)C(=O)NCC(=O)N[C@@H](CCCCN)C(=O)O)C(C)C)C(C)C)C(C)C	.	.	.	.	.	8.1%
CCCCN(C)C(=O)Cc1c(OC)ccc2cc(Br)ccc12	-4.4%	-17.5%	-1.0%	6.5%	-5.9%	22.4µM*
O=C(Nc1sc2c(c1C(=O)Nc1cccc(Cl)c1)CCCC2)c1cccs1	.	-2.6%	.	.	.	25.1µM*
Cc1[nH][nH]c(=O)c1C(c1ccc(-c2ccc(F)cc2)o1)c1c(C)[nH][nH]c1=O	1.8%	?	-3.3%	3.6%	7.7%	31.6µM*
NC(=O)[C@@H]1CCCN1C(=O)C(Cc1cnc[nH]1)NC(=O)C1CCC(=O)N1 (stereo partly specified)	.	.	.	.	.	4.2%
O=C(Nc1cccc(Cl)c1)N(Cc1nc2ccccc2c(=O)[nH]1)Cc1cccs1	89.1µM*	-24.3%	-4.8%	2.4%	-1.7%	-15.0%
COc1ccc(OCC(O)CN(CCO)CC(O)Cn2ccc3ccccc32)cc1 (stereo unspecified)	-4.5%	-10.5%	-2.0%	8.2%	-16.5%	24.1%
COc1ccc(/C(O)=C/c2nc3ccccc3n(-c3ccccc3)c2=O)cc1	1.2%	?	24.9%	89.1µM*	104.2%[57.1 µM]	-23.9%
CCCCCCn1c(SCC(=O)OC)nc2c1c(=O)[nH]c(=O)n2C	-16.3%	-18.6%	12.5%	2.2%	-9.9%	22.4µM*
Nc1ccccc1SSc1ccccc1N	16.1%	?	6.1%	5.8%	2.7%	10µM*
CCN(CC)Cc1c(O)ccc2c1O/C(=C\C=C\c1ccccc1)C2=O	?	31.6µM*	-12.8%	21.4%	29.4%	-4.3%
CC(C)C(=O)NC(c1ccccc1)c1cc([N+](=O)[O-])c2cccnc2c1O (stereo unspecified)	18.2%	-13.2%	56.2µM*	15.2%	-12.3%	-5.6%
COc1cc(/C=C2\SC(=O)N(c3ccc(O)cc3)C2=O)cc(OC)c1OC	5.9%	-11.5%	10.7%	10.3%	-15.5%	-6.1%
Cc1ccc(S(=O)(=O)Oc2ccc(/C=C3/C(=N)N4C(=NC3=O)SN=C4S(C)(=O)=O)cc2)cc1	-10.2%	?	-24.3%	-1.0%	?	?
